According to PubChem BioAssay (EPA / NIEHS):
Calls of active or inactive are those of the source. Rule for the calls: active = hit-call score of the fitted dose curve at least 0.9, where 1 is the maximum; inactive = score below 0.9.

Key:
Conditions in all cases: mRNA level, 48 h; actives raise or lower the signal
[1] = read-out: Lipoprotein lipase (LPL), LPL (gene 4023); assay: LTEA_HepaRG_LPL: Life Technologies and Expression Analysis (LTEA) Assay for Lipoprotein lipase (LPL) using HepaRG (AID 2283515)
Method in brief: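 Read-out is LPL transcript level by qRT-PCR, normalized to three housekeeping genes and fitted bidirectionally against the DMSO control. Human HepaRG cells received chemicals for 48 h at up to 100 uM.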

[2] = read-out: MicroRNA 122 (MIR122), gene 406906; assay: LTEA_HepaRG_MIR122: Life Technologies and Expression Analysis (LTEA) Assay for MicroRNA 122 (MIR122) using HepaRG (AID 2283516); note: the transcript read is the microRNA miR-122
Method in brief: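 HepaRG plated 48 h, switched to serum-free induction medium, then treated in duplicate for 48 h (100 uM top, half-log steps, 0.5% DMSO vehicle). RNA isolated, qRT-PCR performed, concentration-response fitted both directions relative to DMSO.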

[3] = read-out: matrix metalloproteinase-10 (MMP10), MMP10 (gene 4319); assay: LTEA_HepaRG_MMP10: Life Technologies and Expression Analysis (LTEA) Assay for matrix metalloproteinase-10 (MMP10) using HepaRG (AID 2283517)
Method in brief: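 Gain or loss of MMP10 mRNA is fitted relative to the 0.5% DMSO vehicle. The human hepatic line HepaRG receives a 48-hour serum-free exposure, in duplicate, with a maximum concentration of 100 uM.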

[4] = read-out: MYC, MYC (gene 4609); assay: LTEA_HepaRG_MYC: Life Technologies and Expression Analysis (LTEA) Assay for MYC using HepaRG (AID 2283518)
Method in brief: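 Expression changes were scored by TaqMan qRT-PCR with ACTB, GAPDH and POLR2A normalization. Cultures in serum-free induction medium received duplicate 8-point concentration series, highest 100 uM, for 48 h; DMSO (0.5%) served as baseline.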

[5] = read-out: matrix metalloproteinase-3 (MMP3), MMP3 (gene 4314); assay: LTEA_HepaRG_MMP3: Life Technologies and Expression Analysis (LTEA) Assay for matrix metalloproteinase-3 (MMP3) using HepaRG (AID 2283519)
Method in brief: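 HepaRG, human; 48 h dosing, 8 conc. (max 100 uM, half-log), duplicate, 0.5% DMSO. Readout: MMP3 transcript by Fluidigm TaqMan qRT-PCR, ACTB/GAPDH/POLR2A-normalised. Gain or loss fitted vs DMSO.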

[6] = read-out: Paternally Expressed 10 (PEG10), PEG10 (gene 23089); assay: LTEA_HepaRG_PEG10: Life Technologies and Expression Analysis (LTEA) Assay for Paternally Expressed 10 (PEG10) using HepaRG (AID 2283520)
Method in brief: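 HepaRG, 48 h post-plating → serum-free induction medium → 48 h chemical exposure (duplicate, 8-pt, max 100 uM, half-log, 0.5% DMSO) → lysis in RLT → TaqMan qRT-PCR for PEG10, ACTB/GAPDH/POLR2A normalisation.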

[7] = read-out: Phosphatase and tensin (PTEN), PTEN (gene 5728); assay: LTEA_HepaRG_PTEN: Life Technologies and Expression Analysis (LTEA) Assay for Phosphatase and tensin (PTEN) using HepaRG (AID 2283523)
Method in brief: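 Read-out is PTEN transcript level by multiplexed TaqMan qRT-PCR after 48 h chemical treatment of human HepaRG cultures in serum-free induction medium. Concentrations spanned 100 uM downward in half-log steps, 0.5% DMSO throughout; activity fitted in both directions against vehicle.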

[8] = read-out: solute carrier (SLC22A1), SLC22A1 (gene 6580); assay: LTEA_HepaRG_SLC22A1: Life Technologies and Expression Analysis (LTEA) Assay for solute carrier (SLC22A1) using HepaRG (AID 2283524)
Method in brief: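 HepaRG (human liver line), 48 h dosing in serum-free induction medium; 8 conc., half-log down from 100 uM, 0.5% DMSO vehicle, duplicates. Endpoint: SLC22A1 mRNA, qRT-PCR, housekeeping-normalized; gain/loss fit vs DMSO.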

[9] = read-out: Pyruvate Dehydrogenase Kinase 4 (PDK4), PDK4 (gene 5166); assay: LTEA_HepaRG_PDK4: Life Technologies and Expression Analysis (LTEA) Assay for Pyruvate Dehydrogenase Kinase 4 (PDK4) using HepaRG (AID 2283525)
Method in brief: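 In this multiplexed human HepaRG expression assay, cells are treated 48 h with test chemicals across an eight-point range starting at 100 uM. PDK4 mRNA changes, normalized to ACTB/GAPDH/POLR2A, are fitted in both directions relative to vehicle.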

[10] = read-out: NAD(P)H dehydrogenase [quinone] 1 (NQO1), NQO1 (gene 1728); assay: LTEA_HepaRG_NQO1: Life Technologies and Expression Analysis (LTEA) Assay for NAD(P)H dehydrogenase [quinone] 1 (NQO1) using HepaRG (AID 2283526)
Method in brief: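 HepaRG, 48 h post-plating → serum-free induction medium → test chemical 48 h (duplicate, 100 uM top, half-log x8, 0.5% DMSO) → RNA isolation → qRT-PCR, ACTB/GAPDH/POLR2A normalization; bidirectional curve fit vs DMSO baseline.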

[11] = read-out: Nuclear factor erythroid 2-related factor 2 (Homo sapiens) (UniProt Q16236); assay: LTEA_HepaRG_NFE2L2: Life Technologies and Expression Analysis (LTEA) Assay for Nuclear factor erythroid 2-related factor 2 (NFE2L2) Transcription Factor using HepaRG (AID 2283527);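 note: TaqMan qRT-PCR transcript level normalised to ACTB GAPDH and POLR2A housekeeping genes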
Method in brief: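 Transcript level of NFE2L2 is the read-out, measured by microfluidic TaqMan qRT-PCR and normalized to three housekeeping genes. Human HepaRG cultures received test chemical for 48 h at up to 100 uM in half-log steps. Gain or loss of signal is fitted relative to 0.5% DMSO.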

[12] = read-out: succinate dehydrogenase complex iron sulfur subunit B (SDHB), SDHB (gene 6390); assay: LTEA_HepaRG_SDHB: Life Technologies and Expression Analysis (LTEA) Assay for succinate dehydrogenase complex iron sulfur subunit B (SDHB) using HepaRG (AID 2283528)
Method in brief: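 HepaRG cells (~100,000/well, plated 48 h) exposed in duplicate for 48 h in serum-free induction medium to 8-point half-log series from 100 uM in 0.5% DMSO; mRNA by qRT-PCR normalised to ACTB, GAPDH, POLR2A; bidirectional fit versus DMSO.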

[13] = read-out: Signal transducer and activator of transcription 3 (Homo sapiens) (UniProt P40763); assay: LTEA_HepaRG_STAT3: Life Technologies and Expression Analysis (LTEA) Assay for Signal transducer and activator of transcription (STAT3) using HepaRG (AID 2283529)
Method in brief: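 Read-out is STAT3 mRNA level by qRT-PCR, normalized to three housekeeping genes, in human HepaRG liver cells treated for 48 h. Concentrations ran from 100 uM downward in half-log steps; curves were fitted for gain or loss relative to 0.5% DMSO.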

[14] = read-out: solute carrier (SLCO1B1), SLCO1B1 (gene 10599); assay: LTEA_HepaRG_SLCO1B1: Life Technologies and Expression Analysis (LTEA) Assay for solute carrier (SLCO1B1) using HepaRG (AID 2283530)
Method in brief: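 Human HepaRG cultures treated for 48 h with an eight-concentration half-log series topping at 100 uM; SLCO1B1 measured by qRT-PCR and fitted bidirectionally relative to DMSO.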

[15] = read-out: sulfotransferase 2A1 (SULT2A1), SULT2A1 (gene 6822); assay: LTEA_HepaRG_SULT2A1: Life Technologies and Expression Analysis (LTEA) Assay for sulfotransferase 2A1 (SULT2A1) using HepaRG (AID 2283531)
Method in brief: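 Gene-expression endpoint in a human liver cell line: SULT2A1 mRNA change after 48 h chemical treatment, curves fitted in both directions relative to 0.5% DMSO vehicle. Concentrations spanned eight half-log steps from 100 uM.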

[16] = read-out: Transforming Growth Factor (TGFA), TGFA (gene 7039); assay: LTEA_HepaRG_TGFA: Life Technologies and Expression Analysis (LTEA) Assay for Transforming Growth Factor (TGFA) using HepaRG (AID 2283532)
Method in brief: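 HepaRG (human liver line), 48 h exposure, 8 conc. half-log down from 100 uM, 0.5% DMSO vehicle, duplicates; serum-free induction medium. TGFA mRNA by TaqMan qRT-PCR, ACTB/GAPDH/POLR2A normalization; gain/loss fit vs DMSO.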

[17] = read-out: Transforming Growth Factor (TGFB1), TGFB1 (gene 7040); assay: LTEA_HepaRG_TGFB1: Life Technologies and Expression Analysis (LTEA) Assay for Transforming Growth Factor (TGFB1) Transporter using HepaRG (AID 2283533)
Method in brief: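 Eight-point concentration-response (max 100 uM, half-log) in HepaRG under serum-free induction conditions, 48 h. TGFB1 mRNA by qRT-PCR, housekeeping-normalized.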

[18] = read-out: Tumor necrosis factor receptor 1 (TNFRSF1A), TNFRSF1A (gene 7132); assay: LTEA_HepaRG_TNFRSF1A: Life Technologies and Expression Analysis (LTEA) Assay for Tumor necrosis factor receptor 1 (TNFRSF1A) using HepaRG (AID 2283535)
Method in brief: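 Assay uses 48 h chemical treatment of differentiated HepaRG monolayers, tested in duplicate at eight concentrations from 100 uM downward in 0.5% DMSO. mRNA is normalized to ACTB, GAPDH and POLR2A, with induction or suppression fitted relative to vehicle.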

[19] = read-out: Protein phosphatase 2A (PPP2R4), PTPA (gene 5524); assay: LTEA_HepaRG_PPP2R4: Life Technologies and Expression Analysis (LTEA) Assay for Protein phosphatase 2A (PPP2R4) using HepaRG (AID 2283522)
Method in brief: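 Readout is PPP2R4 transcript level by microfluidic qRT-PCR after 48 h chemical treatment of human HepaRG liver cells. Concentrations spanned 100 uM downward in half-log steps; gain or loss of signal was fitted relative to DMSO.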

Measured: AC50

Nuclear factor erythroid 2-related factor 2 (Homo sapiens), sequence (Q16236 whole entry, looked up): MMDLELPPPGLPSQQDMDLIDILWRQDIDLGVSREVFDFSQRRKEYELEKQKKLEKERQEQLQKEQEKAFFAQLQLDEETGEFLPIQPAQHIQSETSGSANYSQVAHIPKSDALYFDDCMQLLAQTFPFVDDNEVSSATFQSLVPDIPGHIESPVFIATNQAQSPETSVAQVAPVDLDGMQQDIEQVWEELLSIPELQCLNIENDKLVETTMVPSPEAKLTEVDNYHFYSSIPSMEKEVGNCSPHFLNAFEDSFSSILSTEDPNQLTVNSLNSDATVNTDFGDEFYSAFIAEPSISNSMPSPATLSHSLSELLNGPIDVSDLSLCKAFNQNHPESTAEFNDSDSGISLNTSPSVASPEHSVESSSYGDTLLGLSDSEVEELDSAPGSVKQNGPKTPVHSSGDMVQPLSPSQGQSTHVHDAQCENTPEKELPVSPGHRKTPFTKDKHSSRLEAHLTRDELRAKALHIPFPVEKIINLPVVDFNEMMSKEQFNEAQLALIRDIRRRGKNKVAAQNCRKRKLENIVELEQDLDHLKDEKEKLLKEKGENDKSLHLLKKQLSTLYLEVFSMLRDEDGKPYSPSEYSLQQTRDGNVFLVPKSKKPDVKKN
Signal transducer and activator of transcription 3 (Homo sapiens), sequence (P40763 whole entry, looked up): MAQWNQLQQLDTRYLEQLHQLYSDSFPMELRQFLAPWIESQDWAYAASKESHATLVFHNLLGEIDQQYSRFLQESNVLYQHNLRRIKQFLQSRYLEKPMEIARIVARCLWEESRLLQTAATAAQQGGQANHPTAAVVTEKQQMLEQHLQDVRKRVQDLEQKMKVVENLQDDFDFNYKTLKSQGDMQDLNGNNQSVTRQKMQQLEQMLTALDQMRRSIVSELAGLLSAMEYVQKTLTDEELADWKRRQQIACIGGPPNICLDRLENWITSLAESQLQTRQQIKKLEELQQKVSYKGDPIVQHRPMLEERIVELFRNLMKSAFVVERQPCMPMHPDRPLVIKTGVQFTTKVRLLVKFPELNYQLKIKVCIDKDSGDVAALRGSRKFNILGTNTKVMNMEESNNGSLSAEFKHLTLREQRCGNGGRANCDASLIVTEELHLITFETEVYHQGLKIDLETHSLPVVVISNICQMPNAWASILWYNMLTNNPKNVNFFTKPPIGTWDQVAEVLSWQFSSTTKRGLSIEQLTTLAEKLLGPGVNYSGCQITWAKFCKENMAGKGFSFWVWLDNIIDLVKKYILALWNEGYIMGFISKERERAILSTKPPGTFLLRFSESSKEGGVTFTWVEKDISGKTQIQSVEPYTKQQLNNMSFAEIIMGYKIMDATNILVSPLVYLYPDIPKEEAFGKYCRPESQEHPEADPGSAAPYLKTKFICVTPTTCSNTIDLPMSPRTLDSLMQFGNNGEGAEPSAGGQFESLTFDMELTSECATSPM

C#CCOC(=O)[C@@H](C)Oc1ccc(Oc2ncc(Cl)cc2F)cc1
active: [9] 50 µM
not listed: [19]
inactive: all other assays above

CCCCOC(=O)[C@@H](C)Oc1ccc(Oc2ccc(C(F)(F)F)cn2)cc1
active: [6] 5.38 µM
inactive: all other assays above

COC(=O)c1ccccc1C(=O)O
not listed: [19]
inactive: all other assays above
